{"source": "PubChem BioAssay AID1159580", "about": "(chemical genetic matrix, 2015)", "assay": "chemical genetic growth profiling, strain panel (AID 1159580);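 also: tested at 20 µM; growth read once vehicle control cultures reached saturation at 30 °C; 1 = growth at the plate median or of vehicle wells; lower values mean less growth of the strain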", "settings": "growth OD", "note": "The whole screen tested about 5,500 compounds, of which about 2,000 (36%) were called active. Roughly 18% stayed inconclusive and do not appear here. This is one part of the list. Unmarked numbers belong to inactive results. Rule as the data show it: active = normalized growth mostly below about 0.91 (no sharp cut-off); inconclusive = no clear call, values can overlap the other calls; inactive = mostly above about 0.92."}
{"molecule": "COc1cc2occ(-c3ccccc3)c(=O)c2c(OC)c1C", "values": [{"measurement": "normalized growth", "setting": "S. cerevisiae deletion strains, locus YJR043C, strain POL32, stronger effect = lower value", "result": 0.937}, {"measurement": "normalized growth", "setting": "S. cerevisiae deletion strains, locus YJR075W, strain HOC1, stronger effect = lower value", "result": 0.908}, {"measurement": "normalized growth", "setting": "S. cerevisiae deletion strains, locus YKL009W, strain mrt4, stronger effect = lower value", "result": 0.941}, {"measurement": "normalized growth", "setting": "S. cerevisiae deletion strains, locus YKL068W, stronger effect = lower value", "result": 0.965}, {"measurement": "normalized growth", "setting": "S. cerevisiae deletion strains, locus YKL085W, strain MDH1 (second series), stronger effect = lower value", "result": 0.952}, {"measurement": "normalized growth", "setting": "S. cerevisiae deletion strains, locus YKL085W, strain MDH1, stronger effect = lower value", "result": 0.952}, {"measurement": "normalized growth", "setting": "S. cerevisiae deletion strains, locus YKL160W, strain elf1, stronger effect = lower value", "result": 0.969}, {"measurement": "normalized growth", "setting": "S. cerevisiae deletion strains, locus YKL190W, strain CNB1, stronger effect = lower value", "result": 0.961}, {"measurement": "normalized growth", "setting": "S. cerevisiae deletion strains, locus YKR001C, strain vps1, stronger effect = lower value", "result": "0.855 (active)"}, {"measurement": "normalized growth", "setting": "S. cerevisiae deletion strains, locus YKR026C, strain gcn3, stronger effect = lower value", "result": 0.973}, {"measurement": "normalized growth", "setting": "S. cerevisiae deletion strains, locus YKR091W, strain srl3, stronger effect = lower value", "result": 0.976}, {"measurement": "normalized growth", "setting": "S. cerevisiae deletion strains, locus YLL001W, strain dnm1, stronger effect = lower value", "result": 0.98}, {"measurement": "normalized growth", "setting": "S. cerevisiae deletion strains, locus YLL026W, stronger effect = lower value", "result": 0.971}, {"measurement": "normalized growth", "setting": "S. cerevisiae deletion strains, locus YLL041C, strain sdh2, stronger effect = lower value", "result": 0.976}, {"measurement": "normalized growth", "setting": "S. cerevisiae deletion strains, locus YLR027C, strain aat2, stronger effect = lower value", "result": 0.979}, {"measurement": "normalized growth", "setting": "S. cerevisiae deletion strains, locus YLR039C, strain RIC1, stronger effect = lower value", "result": 0.763}, {"measurement": "normalized growth", "setting": "S. cerevisiae deletion strains, locus YLR058C, strain SHM2, stronger effect = lower value", "result": 0.951}, {"measurement": "normalized growth", "setting": "S. cerevisiae deletion strains, locus YLR102C, strain apc9, stronger effect = lower value", "result": 0.96}, {"measurement": "normalized growth", "setting": "S. cerevisiae deletion strains, locus YLR221C, strain rsa3, stronger effect = lower value", "result": 0.979}, {"measurement": "normalized growth", "setting": "S. cerevisiae deletion strains, locus YLR258W, strain gsy2, stronger effect = lower value", "result": 0.97}, {"measurement": "normalized growth", "setting": "S. cerevisiae deletion strains, locus YLR262C, strain YPT6 (second series), stronger effect = lower value", "result": "0.766 (active)"}, {"measurement": "normalized growth", "setting": "S. cerevisiae deletion strains, locus YLR262C, strain YPT6, stronger effect = lower value", "result": 0.725}, {"measurement": "normalized growth", "setting": "S. cerevisiae deletion strains, locus YLR268W, strain sec22, stronger effect = lower value", "result": "0.873 (active)"}, {"measurement": "normalized growth", "setting": "S. cerevisiae deletion strains, locus YLR320W, strain mms22, stronger effect = lower value", "result": 0.902}, {"measurement": "normalized growth", "setting": "S. cerevisiae deletion strains, locus YLR330W, strain CHS5, stronger effect = lower value", "result": 0.957}, {"measurement": "normalized growth", "setting": "S. cerevisiae deletion strains, locus YLR342W, strain FKS1 (second series), stronger effect = lower value", "result": "0.714 (active)"}, {"measurement": "normalized growth", "setting": "S. cerevisiae deletion strains, locus YLR342W, strain FKS1, stronger effect = lower value", "result": 0.968}, {"measurement": "normalized growth", "setting": "S. cerevisiae deletion strains, locus YLR357W, strain rsc2, stronger effect = lower value", "result": 0.97}, {"measurement": "normalized growth", "setting": "S. cerevisiae deletion strains, locus YLR370C, strain arc18, stronger effect = lower value", "result": 0.962}, {"measurement": "normalized growth", "setting": "S. cerevisiae deletion strains, locus YLR371W, strain rom2, stronger effect = lower value", "result": 0.923}, {"measurement": "normalized growth", "setting": "S. cerevisiae deletion strains, locus YLR384C, strain iki3, stronger effect = lower value", "result": 0.976}, {"measurement": "normalized growth", "setting": "S. cerevisiae deletion strains, locus YLR418C, strain cdc73, stronger effect = lower value", "result": "0.788 (active)"}, {"measurement": "normalized growth", "setting": "S. cerevisiae deletion strains, locus YML016C, strain PPZ1, stronger effect = lower value", "result": 0.956}, {"measurement": "normalized growth", "setting": "S. cerevisiae deletion strains, locus YML032C, strain rad52, stronger effect = lower value", "result": "0.898 (active)"}, {"measurement": "normalized growth", "setting": "S. cerevisiae deletion strains, locus YML120C, strain ndi1, stronger effect = lower value", "result": 0.951}, {"measurement": "normalized growth", "setting": "S. cerevisiae deletion strains, locus YML124C, strain tub3, stronger effect = lower value", "result": 0.942}, {"measurement": "normalized growth", "setting": "S. cerevisiae deletion strains, locus YMR058W, strain fet3, stronger effect = lower value", "result": 0.97}, {"measurement": "normalized growth", "setting": "S. cerevisiae deletion strains, locus YMR078C, strain ctf18, stronger effect = lower value", "result": 0.927}, {"measurement": "normalized growth", "setting": "S. cerevisiae deletion strains, locus YMR125W, strain sto1, stronger effect = lower value", "result": 1}, {"measurement": "normalized growth", "setting": "S. cerevisiae deletion strains, locus YMR129W, stronger effect = lower value", "result": 0.981}, {"measurement": "normalized growth", "setting": "S. cerevisiae deletion strains, locus YMR205C, strain PFK2, stronger effect = lower value", "result": 0.932}, {"measurement": "normalized growth", "setting": "S. cerevisiae deletion strains, locus YMR223W, strain ubp8, stronger effect = lower value", "result": "0.885 (active)"}, {"measurement": "normalized growth", "setting": "S. cerevisiae deletion strains, locus YMR231W, strain pep5, stronger effect = lower value", "result": 0.998}, {"measurement": "normalized growth", "setting": "S. cerevisiae deletion strains, locus YMR263W, strain SAP30, stronger effect = lower value", "result": 0.926}, {"measurement": "normalized growth", "setting": "S. cerevisiae deletion strains, locus YMR307W, strain GAS1, stronger effect = lower value", "result": 0.665}, {"measurement": "normalized growth", "setting": "S. cerevisiae deletion strains, locus YNL067W, strain RPL9B, stronger effect = lower value", "result": 0.95}, {"measurement": "normalized growth", "setting": "S. cerevisiae deletion strains, locus YNL071W, strain lat1, stronger effect = lower value", "result": "0.819 (active)"}, {"measurement": "normalized growth", "setting": "S. cerevisiae deletion strains, locus YNL128W, strain TEP1, stronger effect = lower value", "result": 0.963}, {"measurement": "normalized growth", "setting": "S. cerevisiae deletion strains, locus YNL153C, strain GIM3, stronger effect = lower value", "result": 0.991}, {"measurement": "normalized growth", "setting": "S. cerevisiae deletion strains, locus YNL209W, strain ssb2, stronger effect = lower value", "result": 0.988}, {"measurement": "normalized growth", "setting": "S. cerevisiae deletion strains, locus YNL233W, strain BNI4, stronger effect = lower value", "result": 0.908}, {"measurement": "normalized growth", "setting": "S. cerevisiae deletion strains, locus YNL248C, strain rpa49, stronger effect = lower value", "result": 0.98}, {"measurement": "normalized growth", "setting": "S. cerevisiae deletion strains, locus YNL250W, strain rad50, stronger effect = lower value", "result": 0.956}, {"measurement": "normalized growth", "setting": "S. cerevisiae deletion strains, locus YNL271C, strain bni1, stronger effect = lower value", "result": 0.937}, {"measurement": "normalized growth", "setting": "S. cerevisiae deletion strains, locus YNL298W, strain CLA4, stronger effect = lower value", "result": 0.946}, {"measurement": "normalized growth", "setting": "S. cerevisiae deletion strains, locus YNL307C, strain MCK1, stronger effect = lower value", "result": "0.664 (active)"}, {"measurement": "normalized growth", "setting": "S. cerevisiae deletion strains, locus YNL322C, strain KRE1 (second series), stronger effect = lower value", "result": 0.991}, {"measurement": "normalized growth", "setting": "S. cerevisiae deletion strains, locus YNL322C, strain KRE1, stronger effect = lower value", "result": 0.965}, {"measurement": "normalized growth", "setting": "S. cerevisiae deletion strains, locus YNR049C, strain mso1, stronger effect = lower value", "result": 0.985}, {"measurement": "normalized growth", "setting": "S. cerevisiae deletion strains, locus YNR052C, strain pop2, stronger effect = lower value", "result": 0.933}, {"measurement": "normalized growth", "setting": "S. cerevisiae deletion strains, locus YOL006C, strain TOP1, stronger effect = lower value", "result": 0.787}, {"measurement": "normalized growth", "setting": "S. cerevisiae deletion strains, locus YOL012C, strain htz1", "result": 0.865}, {"measurement": "normalized growth", "setting": "S. cerevisiae deletion strains, locus YOL147C, strain pex11, stronger effect = lower value", "result": "0.923 (active)"}, {"measurement": "normalized growth", "setting": "S. cerevisiae deletion strains, locus YOR001W, strain rrp6, stronger effect = lower value", "result": 1}, {"measurement": "normalized growth", "setting": "S. cerevisiae deletion strains, locus YOR061W, strain CKA2, stronger effect = lower value", "result": 0.96}, {"measurement": "normalized growth", "setting": "S. cerevisiae deletion strains, locus YOR069W, strain VPS5, stronger effect = lower value", "result": 0.968}, {"measurement": "normalized growth", "setting": "S. cerevisiae deletion strains, locus YOR070C, strain gyp1, stronger effect = lower value", "result": 0.982}, {"measurement": "normalized growth", "setting": "S. cerevisiae deletion strains, locus YOR080W, strain dia2, stronger effect = lower value", "result": 1}, {"measurement": "normalized growth", "setting": "S. cerevisiae deletion strains, locus YOR083W, strain WHI5, stronger effect = lower value", "result": 0.965}, {"measurement": "normalized growth", "setting": "S. cerevisiae deletion strains, locus YOR106W, strain vam3, stronger effect = lower value", "result": 0.953}, {"measurement": "normalized growth", "setting": "S. cerevisiae deletion strains, locus YOR136W, strain idh2, stronger effect = lower value", "result": 0.952}, {"measurement": "normalized growth", "setting": "S. cerevisiae deletion strains, locus YOR144C, strain elg1, stronger effect = lower value", "result": 0.946}, {"measurement": "normalized growth", "setting": "S. cerevisiae deletion strains, locus YOR184W, strain ser1, stronger effect = lower value", "result": "0.742 (active)"}, {"measurement": "normalized growth", "setting": "S. cerevisiae deletion strains, locus YOR265W, strain rbl2, stronger effect = lower value", "result": 0.962}, {"measurement": "normalized growth", "setting": "S. cerevisiae deletion strains, locus YOR270C, strain vph1, stronger effect = lower value", "result": 0.801}, {"measurement": "normalized growth", "setting": "S. cerevisiae deletion strains, locus YOR290C, strain snf2, stronger effect = lower value", "result": 0.919}, {"measurement": "normalized growth", "setting": "S. cerevisiae deletion strains, locus YOR316C, strain cot1, stronger effect = lower value", "result": 0.937}, {"measurement": "normalized growth", "setting": "S. cerevisiae deletion strains, locus YPL051W, strain arl3, stronger effect = lower value", "result": 0.942}, {"measurement": "normalized growth", "setting": "S. cerevisiae deletion strains, locus YPL055C, strain LGE1, stronger effect = lower value", "result": 0.888}, {"measurement": "normalized growth", "setting": "S. cerevisiae deletion strains, locus YPL078C, strain atp4, stronger effect = lower value", "result": 0.956}, {"measurement": "normalized growth", "setting": "S. cerevisiae deletion strains, locus YPL106C, strain sse1, stronger effect = lower value", "result": 0.993}, {"measurement": "normalized growth", "setting": "S. cerevisiae deletion strains, locus YPL240C, strain hsp82, stronger effect = lower value", "result": 0.969}, {"measurement": "normalized growth", "setting": "S. cerevisiae deletion strains, locus YPL241C, strain CIN2, stronger effect = lower value", "result": 0.959}, {"measurement": "normalized growth", "setting": "S. cerevisiae deletion strains, locus YPR119W, strain clb2, stronger effect = lower value", "result": 0.959}, {"measurement": "normalized growth", "setting": "S. cerevisiae deletion strains, locus YPR141C, strain kar3, stronger effect = lower value", "result": 0.944}, {"measurement": "normalized growth", "setting": "S. cerevisiae deletion strains, locus YPR163C, strain tif3, stronger effect = lower value", "result": 0.937}, {"measurement": "normalized growth", "setting": "S. cerevisiae deletion strains, locus YPR167C, strain met16, stronger effect = lower value", "result": 0.942}, {"measurement": "normalized growth", "setting": "S. cerevisiae deletion strains, strain wtn01, stronger effect = lower value", "result": 0.916}, {"measurement": "normalized growth", "setting": "S. cerevisiae strains, strain wild type, stronger effect = lower value", "result": 0.928}]}
